High-throughput results: PubChem BioAssay, National Center for Advancing Translational Sciences (NCATS)
In the library only some 1.8% were active in any assay of this set; here they are far more common.
HEK293 tox: qHTS of GLP-1 Receptor Inverse Agonists: Cytotox Screen; HEK293 cAMP-luciferase reporter cells, luminescence, 24 h; Potency, µM (titrated, usually from 38.3 µM), without a hit: top-dose activity change, negative = inhibition, actives largely listed as inhibitors; hit rate 0.13% among 410,000; AID 624418, 2012;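 also: loss of luciferase light is scored as toxicity; % is scaled to controls: 0 for no effect and ±100 for the full control effect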
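1536-well qHTS counterscreen of the MLSMR; 200 cells/uL, 12 h pre-incubation, 23 nL cpd, 24 h at 37 deg C 5% CO2, luciferase detection reagent, 12 min RT, luminescence. Inhibition = undesired.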
Tb PFK inh-1: qHTS Assay to Find Inhibitors of T. brucei phosphofructokinase. ATP-dependent 6-phosphofructokinase (Trypanosoma brucei brucei), O15648. T. brucei PFK, ADP-Glo luminescence. Potency, µM (titrated, usually from 57.5 µM), inactives show at the top dose activity, negative = inhibition, actives largely listed as inhibitors. hit rate 0.17% among 330,000;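 also: 0% = uninhibited 1x PFK enzyme wells and -100% = no-enzyme wells; nearly all actives have a fitted effect of over 60% in size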
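Activity is normalized to no-enzyme wells (full inhibition) and 1.25 nM enzyme wells (no inhibition). Reaction: 0.5 mM F6P, 0.1 mM ATP, 45 min RT, ADP-Glo luminescence; concentration-response curves fitted and classed by quality.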
GLP1R inv ag: qHTS of GLP-1 Receptor Inverse Agonists (Inhibition Mode). Glucagon-like peptide 1 receptor (Homo sapiens), P43220. HEK293 GLP-1R CRE-luciferase, luminescence, 24 h; GLP-1R form is constitutively active. Potency, µM (highest dose often 38.3 µM), without a hit: at the top dose activity change, negative = inhibition, actives largely listed as inhibitors. hit rate 1.6% among 410,000; also: % is scaled to controls: 0 for no effect and ±100 for the full control effect; nearly all actives have a fitted effect of over 55% in size
Target sequence (P43220 whole entry, looked up): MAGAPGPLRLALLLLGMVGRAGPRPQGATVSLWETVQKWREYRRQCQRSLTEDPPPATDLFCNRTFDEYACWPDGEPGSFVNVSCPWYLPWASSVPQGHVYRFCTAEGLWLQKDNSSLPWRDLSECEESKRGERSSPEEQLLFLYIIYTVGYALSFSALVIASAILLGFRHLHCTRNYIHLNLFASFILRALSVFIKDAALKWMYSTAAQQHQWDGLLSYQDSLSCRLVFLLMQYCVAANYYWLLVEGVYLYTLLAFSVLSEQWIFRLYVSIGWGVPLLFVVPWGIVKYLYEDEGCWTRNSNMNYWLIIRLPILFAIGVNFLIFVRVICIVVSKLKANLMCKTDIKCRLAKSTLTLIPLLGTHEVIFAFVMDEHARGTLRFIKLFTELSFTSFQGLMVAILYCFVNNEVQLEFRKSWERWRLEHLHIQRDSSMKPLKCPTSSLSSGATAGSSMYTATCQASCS
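Cells are plated, allowed 12 hours at 37 deg C, then treated with compounds for 24 hr before luciferase detection reagent is added and luminescence is read after 12 min at room temperature. The HEK293 line carries constitutively active GLP-1R with a cAMP-responsive reporter.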
Tb PGK inh: qHTS Assay to Find Inhibitors of Phosphoglycerate Kinase; Phosphoglycerate kinase, glycosomal (Trypanosoma brucei brucei), P07378; PGK/GAPDH coupled, Kinase-Glo luminescence, 60 min; Potency, µM (top dose mostly 57.5 µM), for the others: at the highest dose activity change, negative = inhibition, usual class: inhibitors; hit rate 0.043% among 380,000; also: % is scaled to controls: 0 for no effect and ±100 for the full control effect; nearly all actives have a fitted effect of over 60% in size
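Luminescent ATP detection (Kinase-Glo Plus) follows a 60-minute room-temperature incubation, with wells lacking PGK as controls. Buffer: 100 mM TEA (pH 7.6), 5 mM MgCl2, 0.01% Tween-20. Coupling enzyme GAPDH (100 nM final) supplies unstable 1,3-BPG in-well.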
Pin1 inhibitor: qHTS Assay to Find Inhibitors of Pin1. Potency, µM (highest dose often 115 µM), for the others: at the highest dose activity, negative = inhibition, usual class: inhibitors. Peptidyl-prolyl cis-trans isomerase NIMA-interacting 1 (Homo sapiens), Q13526. hit rate 0.009% among 390,000. Pin1 FP peptide displacement, HiFluor488, 10 min; active = well fitted inhibition curve with a large enough effect in the polarisation, with a control signal flat, not every such curve was filed as active; inconclusive = small, poorly fitted or top-dose-only effect, or effect the other way, or a change in a side signal; inactive = no such curve, though single readings can be large or run the other way; the % refers to the polarisation; also: % is scaled to controls: 0 for no effect and ±100 for the full control effect
GLP1R ag: qHTS of GLP-1 Receptor Agonists. HEK293 GLP-1R CRE-luciferase, luminescence, 4-6 h; cells express a hypersensitive GLP-1R form. Glucagon-like peptide 1 receptor (Homo sapiens), P43220. Potency, µM (top dose mostly 45.6 µM), without a hit: at the top dose activation, usual class: activators. hit rate 0.007% among 380,000. AID 624172, 2012; also: % of control where 0% means no effect
Tb PFK KinaseGlo: Tb PFK orthogonal confirmatory assay using ATP depletion (Kinase-Glo Plus) as an alternative measure of Tb PFK activity: Hit Validation; Potency, µM (top dose mostly 57.5 µM), for the others: top-dose inhibition; shares compounds with Tb PFK inh-1; hit rate 47% among 1,100; Tb PFK enzyme, ATP depletion, Kinase-Glo Plus luminescence; calls by dose curve; also: nearly all actives have a fitted effect of over 60% in size
Tb PFK inh-2: Inhibitors of T. brucei phosphofructokinase: Hit Validation; shares compounds with Tb PFK inh-1; purified T. brucei PFK, ADP-Glo luminescence, 45 min; Potency, µM (series often up to 57.5 µM), without a hit: top-dose activity change, negative = inhibition, actives largely listed as inhibitors; hit rate 41% among 1,100;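 also: plate controls were full PFK enzyme control for no effect and no enzyme control for full effect; nearly all actives have a fitted effect of over 60% in size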
Numbers without * were called inactive; i = inactive; ? = inconclusive; / = not tested or not shown. Unless noted, calls follow the shape of the dose curve; as a rule, active = well fitted curve in the direction sought with a large enough effect; inconclusive = small, poorly fitted or top-dose-only effect, or another doubt; inactive = no such curve, though single readings can be large; an effect the other way counts as inactive or inconclusive. Potency is read from the fitted curve at half-maximal effect.

SMILES | HEK293 tox | Tb PFK inh-1 | GLP1R inv ag | Tb PGK inh | Pin1 inhibitor | GLP1R ag | Tb PFK KinaseGlo | Tb PFK inh-2
CCOc1ccc(NCc2cccn2-c2nnc(N3CCC(C(=O)NCC(C)c4ccccc4)CC3)s2)cc1 (stereo not drawn) | -3.8% | / | ? | / | 5.2% | / | / | /
S=C(NCc1ccc(Cl)cc1Cl)NC1CCCCC1 | ? | -1.6% | ? | -3.6% | -3.7% | 5.9% | / | /
COc1ccc(-n2c(O)c(/C=N/NS(=O)(=O)c3cc(C)ccc3C)c3ccccc3c2=O)cc1OC | 40.1% | 2.5% | -18.8% | -3.8% | ? | -1.8% | / | /
CCOC(=O)c1ccccc1NC(=O)N(Cc1ccc(CC)cc1)Cc1cn[nH]c1-c1ccc(OC)cc1 | -39.7% | / | ? | -3.6% | 1.2% | / | / | /
CN1CCN(S(=O)(=O)c2ccc(NC(=O)Cc3ccc([N+](=O)[O-])cc3)cc2)CC1 | 9.1% | 16.9µM* | -14.1% | i | -0.1% | 26.8% | 6.01µM* | 12µM*
N#Cc1cc2c(nc1SCC(=O)Nc1cccc(F)c1)C1CCN2CC1 | 7.9% | / | ? | 2.4% | -0.1% | 7.0% | / | /
C[C@H]1CNC(=O)c2c(C(=O)Nc3ccc(CNC(=O)OC(C)(C)C)cc3)ncn21 | -6.3% | / | 27.7% | 6.7% | / | 5.2% | / | /
COc1cccc(CN2CCc3nc(N4CCN(c5ncccn5)CC4)ncc3C2)c1 | -6.3% | / | ? | -8.0% | 1.2% | / | / | /
Oc1c(Cl)cc(Cl)cc1CN1CCN(Cc2ccccc2)CC1 | -0.9% | -1.8% | ? | i | ? | 1.3% | / | /
Clc1ccc(CNCCCSc2ncccn2)cc1Cl | -0.8% | 15.1µM* | ? | 7.9% | 4.0% | 24.2% | 19µM* | 19µM*
CC(C)(C)c1ccc(C(=O)C2CCCN(Cc3ccon3)C2)cc1 (stereo not drawn) | 3.0% | -5.2% | ? | -4.5% | 2.5% | -2.1% | / | /
O=C(N/N=C/c1sc2ccccc2c1O)c1cccc2ccccc12 | ? | ? | ? | i | ? | -0.1% | -24.9% | ?
O=C(c1cc(C(=O)NCc2ccc(Cl)cc2)c(=O)n(Cc2ccc(Cl)cc2)c1)c1cc(F)ccc1O | 8.7% | -0.9% | ? | 3.0% | 15.9% | 4.7% | / | /
NC(Cc1ccc(C(F)(F)F)cc1)c1csc(Nc2nncc3ccccc23)n1 (stereo not drawn) | ? | / | ? | / | / | -16.3% | / | /
O=C1C=C(NCc2ccc(Cl)c(Cl)c2)C2(CCCCC2)O1 | -7.3% | 16.9µM* | ? | -4.9% | -2.9% | -13.5% | 6.01µM* | 23.9µM*
N#C/C(=C/c1ccc(O)c(O)c1)C(=O)NCc1ccc(Cl)cc1 | -25.0% | ? | ? | -5.0% | -1.3% | 2.4% | ? | -29.9%
CCOC(=O)c1c(NC(=O)C2C3C=CC(C3)C2(C)C(=O)O)sc2c1CCCC2 (stereo not drawn) | -6.3% | ? | ? | ? | -0.1% | -6.4% | ? | 26.9µM*
COc1cccc(NC(=O)c2cc(Cl)nnc2Cl)c1 | ? | 0.6% | ? | i | -2.3% | 5.6% | / | /
